Reference: PubChem BioAssay (Tox21)
Values without a mark were called inactive. Inconclusive results are not listed. Where a call stands in place of a potency, no number is given. Activity calls are given as the source filed them. Unless noted, the call rests on the fitted dose curve; in most records, active means well fitted curve in the direction sought with a large enough effect in the repeat runs; inconclusive means weak or mixed curves; inactive means no such curve, though single readings can be large; an effect the other way counts as inactive or inconclusive.

Columns and labels:
[1] = qHTS assay for small molecules that induce genotoxicity in human embryonic kidney cells expressing luciferase-tagged ATAD5 (AID 651632); conditions: HEK293T ATAD5-luciferase induction, 16 h; series mostly up to 83.3 µM; further: nearly all actives have a fitted effect of over 15% in size
Procedure, shortened: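 Quantitative HTS in HEK293T expressing luciferase-tagged ATAD5, whose levels rise upon DNA damage. Exposure ran 16 hr at 37C and 5% CO2, with luminescence read 30 min after Amplite addition at room temperature.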

[2] = qHTS assay for small molecule disruptors of the mitochondrial membrane potential - cell viability (AID 720634; calls by dose curve;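 further: human HepG2 liver cancer cells; nearly all actives have a fitted effect of over 20% in size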); conditions: HepG2 viability, ATP luminescence (CellTiter-Glo), 1 h; series mostly up to 83.2 µM
Procedure, shortened: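 ATP-based luminescent viability readout (CellTiter-Glo, 30 min, room temperature) in HepG2 cells multiplexed with the m-MPI membrane potential dye; compound exposure lasted 1 hr at 37 C.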

[3] = qHTS assay to test for compound auto fluorescence at 590 nm (red) in HepG2 cells (AID 720674); conditions: HepG2 autofluorescence, red 540/590 nm, 1 h; series mostly up to 91.3 µM
Procedure, shortened: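 Red autofluorescence (Ex/Em 540/590 nm, Rose Bengal sodium equivalents) was measured in HepG2 cells, 2,000 per well in MEM plus 10% FBS, plated overnight at 37 C. Readings were taken 1 hr after adding 23 nL compound or DMSO, at 37 C and 5% CO2.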

[4] = qHTS assay to test for compound auto fluorescence at 535 nm (green) in HepG2 cells (AID 720675); conditions: green autofluorescence 485/535 nm, 1 h; series mostly up to 91.3 µM
[5] = qHTS assay to test for compound auto fluorescence at 460 nm (blue) in HEK293 cells (AID 720678); conditions: blue autofluorescence 405/460 nm; series mostly up to 91.3 µM
Procedure, shortened: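 Cells were seeded and left to adhere for 4-5 hr at 37C. Compounds were then pin-transferred. After an overnight incubation at 37C under 5% CO2, intrinsic fluorescence at 405/460 nm was measured and referenced to triamterene.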

[6] = qHTS assay to test for compound auto fluorescence at 590 nm (red) in HEK293 cells (AID 720679); conditions: red autofluorescence 540/590 nm; series mostly up to 91.3 µM
Procedure, shortened: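 Each well held 2,000 HEK293 cells in medium containing 10% dialyzed FBS. Following 4-5 hr attachment at 37C, 23 nL test compound or DMSO was added; plates sat overnight, and red fluorescence (540/590nm) was recorded.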

[7] = qHTS assay to test for compound auto fluorescence at 535 nm (green) in HEK293 cells (AID 720680); conditions: green autofluorescence 485/535 nm; series mostly up to 91.3 µM
[8] = qHTS assay to test for compound auto fluorescence at 460 nm (blue) in HEK293 cell free culture (AID 720681); conditions: cell-free medium, autofluorescence 405/460 nm (blue); series mostly up to 91.3 µM
Procedure, shortened: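 Blue fluorescence (Ex 405/Em 460 nm, triamterene-equivalent) was read immediately after pin transfer of compound or DMSO into medium (DMEM, 10% FBS) without cells.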

[9] = qHTS assay to test for compound auto fluorescence at 535 nm (green) in HEK293 cell free culture (AID 720682); conditions: cell-free medium, green autofluorescence 485/535 nm, stronger effect = higher value; series mostly up to 91.3 µM
Procedure, shortened: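 Compounds were pin-transferred into cell-free DMEM with 10% FBS, and green fluorescence was read at excitation 485 nm and emission 535 nm. Intensities were expressed as fluorescein-equivalent values.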

[10] = qHTS assay to test for compound auto fluorescence at 590 nm (red) in HEK293 cell free culture (AID 720683); conditions: cell-free medium autofluorescence, Ex540/Em590 red; series mostly up to 91.3 µM
Procedure, shortened: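 Red-channel autofluorescence of compounds in culture medium (DMEM, 10% FBS), no cells, measured at 540/590 nm. Rose Bengal sodium is the reference fluorophore for equivalence.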

[11] = qHTS assay to test for compound auto fluorescence at 590 nm (red) in HepG2 cell free culture (AID 720684); conditions: cell-free medium autofluorescence, red 540/590 nm; series mostly up to 91.3 µM
Procedure, shortened: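 No cells present: MEM + 10% FBS only. Compound pinned in, red label read (540/590 nm). Activity = fluorescence equivalent to Rose Bengal sodium.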

[12] = qHTS assay to test for compound auto fluorescence at 460 nm (blue) in HepG2 cell free culture (AID 720685); conditions: Cell-free culture medium, blue autofluorescence 405/460 nm; series mostly up to 91.3 µM
Procedure, shortened: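 Cell-free plates of MEM plus 10% FBS received 23 nL compound or DMSO vehicle; blue-channel (405/460 nm) intensity scored against triamterene as reference fluorophore.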

[13] = qHTS assay to test for compound auto fluorescence at 535 nm (green) in HepG2 cell free culture (AID 720686); conditions: Cell-free medium, green autofluorescence 485/535 nm; series mostly up to 91.3 µM
[14] = qHTS assay to test for compound auto fluorescence at 460 nm (blue) in HepG2 cells (AID 720687); conditions: autofluorescence 405/460 nm, 1 h; series mostly up to 91.3 µM
Procedure, shortened: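 Blue-channel autofluorescence (Ex/Em 405/460 nm, triamterene-equivalent) was measured after 1 hr compound exposure at 37 C, 5% CO2. Cells were HepG2, plated overnight at 37 C in MEM plus 10% FBS.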

[15] = biological target: Glucocorticoid receptor (Homo sapiens) (UniProt P04150); experiment: qHTS assay to identify small molecule agonists of the glucocorticoid receptor (GR) signaling pathway (AID 720691; active means well fitted activation curve with a large enough effect in the signal ratio in the repeat runs, not every such curve was filed as active; the % refers to the signal ratio); conditions: GR-bla HeLa, beta-lactamase reporter ratio, 18 h; series mostly up to 62.4 µM
Procedure, shortened: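 Cells: GR-bla HeLa, endogenous GR with stably integrated GRE-beta-lactamase reporter. Treatment 18 h, 37 C, compounds delivered in DMSO. Detection via LiveBLAzer B/G FRET substrate, 2 h RT, fluorescence intensity.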

[16] = qHTS assay for small molecule agonists of the p53 signaling pathway - cell viability (AID 651633; calls by dose curve;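 further: p53RE-bla HCT reporter cells with a stable beta-lactamase p53 reporter; nearly all actives have a fitted effect of over 30% in size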); conditions: p53RE-bla HCT-116 viability, ATP luminescence, 16 h; series mostly up to 83.3 µM
Procedure, shortened: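 Viability counter-read: CellTiter-Glo luminescence (30 min, room temperature) in the same p53RE-bla plates. These plates had been exposed to compounds for 16 h at 37 C.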

[17] = qHTS assay for small molecules that induce genotoxicity in human embryonic kidney cells expressing luciferase-tagged ATAD5 - cell viability (AID 651634; calls by dose curve; further: nearly all actives have a fitted effect of over 25% in size); conditions: HEK293T ATAD5-luc cells viability, CellTiter-Fluor, 15.5 h; series mostly up to 83.3 µM
Procedure, shortened: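 After 15.5 hr incubation with compound at 37C, 5% CO2, HEK293T ATAD5-luciferase cells received CellTiter-Fluor reagent; fluorescence intensity was quantified following 30 min at 37C.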

[18] = biological target: Glucocorticoid receptor (Homo sapiens) (UniProt P04150); experiment: qHTS assay to identify small molecule antagonists of the glucocorticoid receptor (GR) signaling pathway (AID 720692; active means well fitted inhibition curve with a large enough effect in the signal ratio in the repeat runs, not every such curve was filed as active; the % refers to the signal ratio); conditions: GR-bla HeLa, beta-lactamase FRET ratio, dexamethasone-stimulated, 18 h; series mostly up to 58.5 µM
Procedure, shortened: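 Quantitative HTS in antagonist format: HeLa cells expressing endogenous GR and a stably integrated GRE-bla reporter, stimulated with 5 nM dexamethasone (final) alongside test compounds for 18 h.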

[19] = qHTS assay for small molecule disruptors of the mitochondrial membrane potential (AID 720635); conditions: HepG2 mitochondrial membrane potential, Mito-MPS dye ratio; series mostly up to 83.2 µM; further: potency means the concentration at half of the fitted maximal effect
Procedure, shortened: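 Mitochondrial membrane potential tracked with Mito-MPS dye, red aggregates (ex 540/em 590 nm) against green monomers (ex 490/em 535 nm). Compound treatment 1 hr at 37C, dye 30 min in HepG2.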

Glucocorticoid receptor (Homo sapiens), sequence (P04150 whole entry, looked up): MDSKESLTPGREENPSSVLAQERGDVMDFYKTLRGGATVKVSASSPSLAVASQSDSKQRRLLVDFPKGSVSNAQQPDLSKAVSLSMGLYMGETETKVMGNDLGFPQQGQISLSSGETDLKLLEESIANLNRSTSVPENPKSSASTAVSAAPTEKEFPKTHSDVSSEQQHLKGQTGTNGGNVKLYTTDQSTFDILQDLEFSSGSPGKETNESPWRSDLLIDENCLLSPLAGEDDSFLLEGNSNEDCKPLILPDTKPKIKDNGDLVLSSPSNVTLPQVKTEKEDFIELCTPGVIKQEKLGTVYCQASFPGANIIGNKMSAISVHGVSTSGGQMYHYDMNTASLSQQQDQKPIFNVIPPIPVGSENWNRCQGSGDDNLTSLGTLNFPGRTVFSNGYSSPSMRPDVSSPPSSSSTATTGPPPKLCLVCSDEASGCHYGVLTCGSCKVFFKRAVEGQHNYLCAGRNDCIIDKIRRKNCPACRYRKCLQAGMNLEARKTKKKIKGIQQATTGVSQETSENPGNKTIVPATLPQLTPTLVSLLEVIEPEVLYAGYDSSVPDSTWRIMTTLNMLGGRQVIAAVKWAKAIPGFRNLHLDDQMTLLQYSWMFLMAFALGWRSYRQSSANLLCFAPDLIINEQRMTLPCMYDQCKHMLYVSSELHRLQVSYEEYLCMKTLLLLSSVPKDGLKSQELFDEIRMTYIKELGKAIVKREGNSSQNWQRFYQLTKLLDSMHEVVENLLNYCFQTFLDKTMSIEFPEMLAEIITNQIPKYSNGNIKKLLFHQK

CN1CCN(C2=Nc3cc(Cl)ccc3Nc3ccccc32)CC1
Potency [1]: inactive
Potency [2]: inactive
outcome [3]: inactive
outcome [4]: inactive
Potency [5]: inactive
outcome [6]: inactive
outcome [7]: inactive
Potency [8]: inactive
outcome [9]: inactive
outcome [10]: inactive
outcome [11]: inactive
Potency [12]: inactive
outcome [13]: inactive
Potency [14]: inactive
Potency [15]: inactive

CN(C)CC/C=C1\c2ccccc2COc2ccccc21
Potency [16]: inactive
Potency [17]: inactive
Potency [2]: inactive
outcome [3]: inactive
outcome [4]: inactive
Potency [5]: inactive
outcome [6]: inactive
outcome [7]: inactive
Potency [8]: inactive
outcome [9]: inactive
outcome [10]: inactive
outcome [11]: inactive
Potency [12]: inactive
Potency [14]: inactive
Potency [15]: inactive
Potency [18]: inactive

CCCCCC(CO)CCC (centres undefined)
Potency [17]: inactive
Potency [2]: inactive
Potency [19]: inactive
outcome [3]: inactive
Potency [5]: inactive
outcome [6]: inactive
Potency [8]: inactive
outcome [9]: inactive
outcome [10]: inactive
outcome [11]: inactive
Potency [12]: inactive
outcome [13]: inactive

Cc1nc2ccccc2n1Cc1ccc(Cl)cc1
Potency [17]: inactive
outcome [3]: inactive
outcome [4]: inactive
Potency [5]: inactive
outcome [6]: inactive
Potency [8]: inactive
outcome [9]: inactive
outcome [10]: inactive
outcome [11]: inactive
Potency [12]: inactive
outcome [13]: inactive
Potency [15]: inactive

CC(=O)c1c(C)c([N+](=O)[O-])c(C(C)(C)C)c([N+](=O)[O-])c1C
Potency [1]: inactive
Potency [17]: inactive
Potency [19]: 54.5 µM (active)
outcome [3]: inactive
Potency [5]: inactive
outcome [6]: inactive
outcome [7]: inactive
outcome [9]: inactive
outcome [10]: inactive
outcome [11]: inactive
outcome [13]: inactive
Potency [14]: inactive
Potency [15]: inactive
Potency [18]: inactive

CN(C)CC[C@@H](c1ccc(Br)cc1)c1ccccn1
Potency [16]: inactive
Potency [17]: inactive
Potency [2]: inactive
Potency [19]: inactive
outcome [3]: inactive
outcome [4]: inactive
Potency [5]: inactive
outcome [6]: inactive
Potency [8]: inactive
outcome [9]: inactive
outcome [10]: inactive
outcome [11]: inactive
Potency [12]: inactive
outcome [13]: inactive
Potency [14]: inactive

CCN(CC)C(C)CN1c2ccccc2Sc2ccccc21 (centres undefined)
Potency [16]: inactive
Potency [17]: inactive
Potency [2]: inactive
Potency [19]: inactive
fluorescence, relative to Rose Bengal [3]: 0.373% [at 18.6 µM]
fluorescence, % of fluorescein control [4]: 0.0339% [at 18.6 µM]
fluorescence, % of triamterene [5]: -0.0331% [at 18.6 µM]
fluorescence, % of fluorescent control [6]: -0.0946% [at 18.6 µM]
fluorescence, % of fluorescein [7]: -0.0513% [at 18.6 µM]
fluorescence, % of fluorescent control [8]: -0.0592% [at 18.6 µM]
activity change [9]: -0.135% [at 18.6 µM]
fluorescence, % of fluorescent control [10]: -0.0816% [at 18.6 µM]
fluorescence, % of Rose Bengal [11]: -0.332% [at 18.6 µM]
fluorescence, % of fluorescein control [13]: -0.0641% [at 18.6 µM]
Potency [15]: inactive
